This is an account of results in PubChem BioAssay.

Each structure is given as a SMILES string. Calls of active or inactive are those of the source.

Assay [1] relates to PRMT1 (protein arginine N-methyltransferase 1). In words: PRMT1 binders on small-molecule microarrays, primary screen, biochemical, small-molecule microarray, 635 nm fluorescence (AID 1088).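 Also: binding of Prmt1 protein to compounds spotted on small-molecule microarray slides.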 The note with it: small-molecule microarray binding, higher = more signal.
The nature of assay [2]: yeast growth modulation, basal conditions, primary screen, YJM789 clinical isolate, OD600, 24 h (AID 1089).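 Also: growth of clinical yeast isolate S. cerevisiae YJM 789 seeded 1000 cells per well; test concentration not given here.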 The note with it: S. cerevisiae YJM789 growth, higher = more signal, called active from +8 up or from −8 down.
A short description of assay [3]: fission yeast growth modulation, primary screen, strain 972, OD600, 24 h, no modulator (AID 1090).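 Also: basal condition with compound alone and no growth modifier present; test concentration not given here.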 The note with it: S. pombe 972 growth, higher = more signal, called active from +8 up or from −8 down.
Assay [4] is described as follows: S. cerevisiae growth modulation with rapamycin, primary screen, strain BY4716, OD600, 96 h (AID 1091). Also: test concentration not given here. The note with it: higher = more signal, called active from +8 up or from −8 down.
In assay [5] the target is Torsin-1A-interacting protein 2 (Homo sapiens) (UniProt Q8NFQ8). In words: LULL1 binders on small-molecule microarray, primary screen, cell lysate, human LULL1 lysate, 635/667 nm fluorescence (AID 1092).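 Also: probe is lysate of COS7 cells overexpressing human LULL1; score merges per-feature 667 nm fluorescence with signal-to-noise.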 The note with it: hLULL1 lysate binding, 635 nm fluorescence, higher = more signal.
Assay [6] can be described thus: E. coli growth modulation, two-sided OD650, primary screen, E. coli filamentation project, strain DRC41, 24 h (AID 1093).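 Also: MC1000 strain lacking acrAB efflux and sulA so SOS filamentation is blocked; test concentration not given here.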 The note with it: OD650, 24 h, higher = more signal, called active from +8 up or from −8 down.
Assay [7] in a line: small-molecule microarray binders of probe aLefty2, primary screen, biochemical, biotinylated probe, 635/667 nm fluorescence (AID 1094).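 Also: score merges spot fluorescence near 667 nm with spot signal-to-noise ratio.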 The note with it: higher = more signal.
For assay [8], the system named is Noggin (protein binding on small-molecule microarray). In words: Noggin binders on small-molecule microarray, primary screen, biochemical, 635/667 nm fluorescence (AID 1095).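 Also: score merges 667 nm feature fluorescence with signal to noise over triplicate slides.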 The note with it: 635 nm fluorescence, higher = more signal.
Assay [9] addresses Neurogenic locus notch homolog protein 3 (Homo sapiens) (UniProt Q9UM47). In words: NOTCH3 binders on small-molecule microarray, primary screen, biochemical, 635/667 nm fluorescence (AID 1096). The note with it: NOTCH3 binding, 635 nm fluorescence, higher = more signal.
A short description of assay [10]: small-molecule microarray binders of probe aEGFR, primary screen, biochemical, biotinylated probe, 635/667 nm fluorescence (AID 1097).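 Also: probe is a biotinylated anti-EGFR antibody binding compounds printed on slides; score combines fluorescence near 667 nm and signal to noise of each spot.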 The note with it: higher = more signal.
Assay [11] deals with Plasmodium falciparum Sir2 (PF13_0152, Sir2A). In words: pfSir2 binders on small-molecule microarrays, primary screen, biochemical, small-molecule microarray, 635 nm fluorescence (AID 1098).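 Also: score merges spot fluorescence intensity with its signal-to-noise ratio.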 The note with it: small-molecule microarray binding, fluorescence 635 nm; higher = more signal.
Assay [12] is described as follows: small-molecule microarray binders of probe aDKK1, primary screen, biochemical, biotinylated probe, 635/667 nm fluorescence (AID 1099).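 Also: score merges 667nm spot fluorescence with signal to noise across triplicate slides; reference of the scale not given here.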 The note with it: higher = more signal.
The nature of assay [13]: small-molecule microarray binders of probe aCHRDL2, primary screen, biochemical, biotinylated probe, 635/667 nm fluorescence (AID 1100). The note with it: higher = more signal.
The nature of assay [14]: splicing luciferase reporter signal modulators, primary screen, spliceosome inhibition project, cell-based, HEK293, splice +/- reporter (AID 1101).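 Also: HEK293 cells carrying a splicing-competent luciferase reporter gene; test concentration not given here.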 The note with it: luminescence, 24 h, higher = more signal, called active from +8 up or from −8 down. Background: Reporter assays use an easily measured gene product as a stand-in for the process of interest.
The target of assay [15] is Fibroblast growth factor 10 (Homo sapiens) (UniProt O15520). In words: FGF10 binders on small-molecule microarrays, primary screen, biochemical, small-molecule microarray, 635 nm fluorescence (AID 1102). The note with it: FGF10 binding, fluorescence 635 nm, higher = more signal.
Assay [16] concerns glycogen synthase kinase-3 (GSK3A per assay name; protocol says GSK3B). In words: GSK3 binders on small-molecule microarrays, primary screen, biochemical, small-molecule microarray, 635 nm fluorescence, GSK3A (AID 1103). Also: the record names both GSK3A and GSK3B. The note with it: small-molecule microarray binding, fluorescence 635 nm; higher = more signal.
Assay [17] deals with Epidermal growth factor receptor (Homo sapiens) (UniProt P00533). In words: EGFR binders on small-molecule microarrays, primary screen, biochemical, small-molecule microarray, 635 nm fluorescence (AID 1104).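 Also: score merges 667 nm emission intensity with spot signal to noise over triplicate slides.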 The note with it: EGFR binding, higher = more signal.
The target of assay [18] is Follistatin-related protein 3 (Homo sapiens) (UniProt O95633). In words: FSTL3 binders on small-molecule microarrays, primary screen, biochemical, small-molecule microarray, 635 nm fluorescence (AID 1105).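 Also: score merges emission near 667 nm and signal to noise per printed spot across three slides.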 The note with it: FSTL3 binding, higher = more signal.
Assay [19] concerns the target Dickkopf-related protein 1 (Homo sapiens) (UniProt O94907). In words: DKK1 binders on small-molecule microarrays, primary screen, biochemical, small-molecule microarray, 635 nm fluorescence scan (AID 1106).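 Also: score merges emission near 667 nm with signal to noise over three replicate slides.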 The note with it: DKK1 binding, higher = more signal.
The subject of assay [20] is Inhibin beta A chain (activin A). In words: INHBA (activin A) binders on microarrays, primary screen, biochemical, small-molecule microarray, 635 nm fluorescence scan (AID 1107).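 Also: mouse activin A protein probed at 4.33 µg/mL on printed slides; score merges bound-protein fluorescence near 667 nm with spot signal-to-noise.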 The note with it: small-molecule microarray binding, higher = more signal.

Dickkopf-related protein 1 (Homo sapiens), sequence (O94907 whole entry, looked up): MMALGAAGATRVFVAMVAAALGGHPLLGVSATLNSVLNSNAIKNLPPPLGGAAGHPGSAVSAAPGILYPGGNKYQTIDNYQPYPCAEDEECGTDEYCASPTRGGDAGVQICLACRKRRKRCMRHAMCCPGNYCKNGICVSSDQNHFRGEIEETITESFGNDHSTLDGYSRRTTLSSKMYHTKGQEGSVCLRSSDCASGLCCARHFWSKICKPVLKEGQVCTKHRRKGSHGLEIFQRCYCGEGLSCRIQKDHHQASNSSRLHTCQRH
Epidermal growth factor receptor (Homo sapiens), sequence (P00533 whole entry, looked up): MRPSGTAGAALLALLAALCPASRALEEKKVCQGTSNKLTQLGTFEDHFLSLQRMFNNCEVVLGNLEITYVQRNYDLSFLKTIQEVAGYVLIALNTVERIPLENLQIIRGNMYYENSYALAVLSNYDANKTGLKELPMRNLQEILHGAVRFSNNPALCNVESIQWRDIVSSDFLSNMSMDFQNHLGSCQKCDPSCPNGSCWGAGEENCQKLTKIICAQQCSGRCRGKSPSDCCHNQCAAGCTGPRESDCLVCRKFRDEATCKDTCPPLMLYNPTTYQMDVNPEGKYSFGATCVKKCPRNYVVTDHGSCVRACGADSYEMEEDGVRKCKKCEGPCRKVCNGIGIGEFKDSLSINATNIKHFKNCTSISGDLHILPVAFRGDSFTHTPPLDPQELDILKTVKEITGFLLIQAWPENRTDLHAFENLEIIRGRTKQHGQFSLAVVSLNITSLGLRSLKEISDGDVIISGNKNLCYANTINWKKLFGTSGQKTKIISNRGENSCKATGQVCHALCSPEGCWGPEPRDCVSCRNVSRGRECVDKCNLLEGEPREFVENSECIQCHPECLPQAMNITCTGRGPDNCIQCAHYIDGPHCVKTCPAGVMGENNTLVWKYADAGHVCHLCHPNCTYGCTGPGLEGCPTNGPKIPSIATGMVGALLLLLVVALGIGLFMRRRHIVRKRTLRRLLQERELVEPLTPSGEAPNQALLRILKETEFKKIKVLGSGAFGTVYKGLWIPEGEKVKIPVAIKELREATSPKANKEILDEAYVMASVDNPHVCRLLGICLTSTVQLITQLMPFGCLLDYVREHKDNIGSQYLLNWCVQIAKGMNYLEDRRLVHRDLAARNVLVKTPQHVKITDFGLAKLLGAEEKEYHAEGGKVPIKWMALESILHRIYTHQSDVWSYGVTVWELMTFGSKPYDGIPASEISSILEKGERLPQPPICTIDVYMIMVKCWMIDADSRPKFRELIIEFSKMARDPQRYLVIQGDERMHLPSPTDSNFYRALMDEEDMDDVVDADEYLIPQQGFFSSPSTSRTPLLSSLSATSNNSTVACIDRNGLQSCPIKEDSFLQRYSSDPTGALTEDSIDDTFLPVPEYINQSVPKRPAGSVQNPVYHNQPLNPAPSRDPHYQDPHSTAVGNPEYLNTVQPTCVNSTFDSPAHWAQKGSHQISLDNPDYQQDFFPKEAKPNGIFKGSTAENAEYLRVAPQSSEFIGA
Neurogenic locus notch homolog protein 3 (Homo sapiens), sequence (Q9UM47 whole entry, looked up): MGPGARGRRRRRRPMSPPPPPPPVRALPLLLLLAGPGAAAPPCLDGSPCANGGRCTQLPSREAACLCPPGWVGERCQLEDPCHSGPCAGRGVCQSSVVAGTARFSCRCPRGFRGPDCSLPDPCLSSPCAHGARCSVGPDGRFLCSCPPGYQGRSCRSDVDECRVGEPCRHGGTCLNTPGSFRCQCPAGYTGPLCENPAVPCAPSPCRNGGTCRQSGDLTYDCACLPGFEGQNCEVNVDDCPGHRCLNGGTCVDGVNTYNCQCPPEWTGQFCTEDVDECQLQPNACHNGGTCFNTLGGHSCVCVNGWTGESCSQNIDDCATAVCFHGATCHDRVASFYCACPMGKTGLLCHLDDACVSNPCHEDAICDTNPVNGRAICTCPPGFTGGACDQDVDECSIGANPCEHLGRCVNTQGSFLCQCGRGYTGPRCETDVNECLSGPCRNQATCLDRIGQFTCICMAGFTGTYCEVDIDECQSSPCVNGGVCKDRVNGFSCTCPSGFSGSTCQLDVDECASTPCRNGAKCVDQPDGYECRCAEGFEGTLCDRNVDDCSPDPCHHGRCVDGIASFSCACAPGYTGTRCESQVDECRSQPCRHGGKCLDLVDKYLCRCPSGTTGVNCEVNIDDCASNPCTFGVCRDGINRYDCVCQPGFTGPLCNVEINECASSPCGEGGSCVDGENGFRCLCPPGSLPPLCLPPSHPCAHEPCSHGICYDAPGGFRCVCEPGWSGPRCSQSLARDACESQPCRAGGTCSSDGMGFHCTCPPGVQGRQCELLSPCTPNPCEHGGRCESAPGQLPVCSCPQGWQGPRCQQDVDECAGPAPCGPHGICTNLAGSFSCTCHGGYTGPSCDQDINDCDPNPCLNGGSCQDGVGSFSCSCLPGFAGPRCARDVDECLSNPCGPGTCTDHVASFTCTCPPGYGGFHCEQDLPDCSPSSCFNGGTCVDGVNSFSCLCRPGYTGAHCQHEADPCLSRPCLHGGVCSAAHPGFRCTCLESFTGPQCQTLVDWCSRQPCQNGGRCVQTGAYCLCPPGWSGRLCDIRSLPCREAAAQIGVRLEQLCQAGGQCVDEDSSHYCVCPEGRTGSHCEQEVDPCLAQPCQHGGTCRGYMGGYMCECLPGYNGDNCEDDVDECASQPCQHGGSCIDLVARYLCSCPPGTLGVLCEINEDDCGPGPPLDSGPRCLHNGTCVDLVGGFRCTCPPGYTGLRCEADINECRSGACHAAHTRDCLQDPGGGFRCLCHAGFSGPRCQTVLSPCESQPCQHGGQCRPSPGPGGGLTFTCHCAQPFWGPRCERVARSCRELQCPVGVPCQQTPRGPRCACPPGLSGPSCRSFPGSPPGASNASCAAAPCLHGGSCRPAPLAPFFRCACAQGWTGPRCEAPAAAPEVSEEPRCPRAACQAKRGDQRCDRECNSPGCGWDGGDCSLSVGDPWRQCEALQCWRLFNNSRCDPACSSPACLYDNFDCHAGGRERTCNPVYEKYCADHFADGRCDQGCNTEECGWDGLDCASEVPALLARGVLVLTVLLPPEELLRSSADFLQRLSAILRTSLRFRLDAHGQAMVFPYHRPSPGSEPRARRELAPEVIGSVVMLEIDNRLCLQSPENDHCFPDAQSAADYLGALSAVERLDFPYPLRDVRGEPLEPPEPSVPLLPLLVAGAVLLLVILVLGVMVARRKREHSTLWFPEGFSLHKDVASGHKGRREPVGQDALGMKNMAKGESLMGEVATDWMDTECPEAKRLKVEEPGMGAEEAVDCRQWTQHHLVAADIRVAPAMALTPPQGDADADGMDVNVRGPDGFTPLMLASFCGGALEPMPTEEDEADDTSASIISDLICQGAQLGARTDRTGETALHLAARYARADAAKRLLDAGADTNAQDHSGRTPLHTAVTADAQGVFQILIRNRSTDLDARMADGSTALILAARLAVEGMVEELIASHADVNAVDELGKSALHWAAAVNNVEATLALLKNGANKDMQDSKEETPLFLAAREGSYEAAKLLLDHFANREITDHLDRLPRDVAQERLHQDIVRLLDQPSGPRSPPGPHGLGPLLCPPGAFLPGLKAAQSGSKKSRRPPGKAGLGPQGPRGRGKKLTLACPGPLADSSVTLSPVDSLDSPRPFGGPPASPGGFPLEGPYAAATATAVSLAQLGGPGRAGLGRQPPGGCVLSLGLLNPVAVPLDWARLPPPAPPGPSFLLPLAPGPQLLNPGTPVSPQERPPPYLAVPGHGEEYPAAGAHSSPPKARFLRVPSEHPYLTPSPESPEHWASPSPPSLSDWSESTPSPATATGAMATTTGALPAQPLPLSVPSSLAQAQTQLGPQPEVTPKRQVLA
Torsin-1A-interacting protein 2 (Homo sapiens), sequence (Q8NFQ8 whole entry, looked up): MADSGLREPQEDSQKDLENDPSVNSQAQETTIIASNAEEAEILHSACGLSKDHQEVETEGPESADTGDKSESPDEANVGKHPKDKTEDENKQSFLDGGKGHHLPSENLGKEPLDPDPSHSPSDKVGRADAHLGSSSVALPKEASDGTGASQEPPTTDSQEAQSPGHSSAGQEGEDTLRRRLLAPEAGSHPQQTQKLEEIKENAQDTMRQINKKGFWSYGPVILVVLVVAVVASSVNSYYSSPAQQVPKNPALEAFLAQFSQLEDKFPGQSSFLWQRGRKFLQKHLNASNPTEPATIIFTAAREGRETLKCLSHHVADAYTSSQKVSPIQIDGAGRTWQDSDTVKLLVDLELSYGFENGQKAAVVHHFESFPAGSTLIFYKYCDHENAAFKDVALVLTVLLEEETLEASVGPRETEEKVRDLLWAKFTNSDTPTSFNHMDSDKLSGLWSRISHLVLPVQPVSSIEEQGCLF
Fibroblast growth factor 10 (Homo sapiens), sequence (O15520 whole entry, looked up): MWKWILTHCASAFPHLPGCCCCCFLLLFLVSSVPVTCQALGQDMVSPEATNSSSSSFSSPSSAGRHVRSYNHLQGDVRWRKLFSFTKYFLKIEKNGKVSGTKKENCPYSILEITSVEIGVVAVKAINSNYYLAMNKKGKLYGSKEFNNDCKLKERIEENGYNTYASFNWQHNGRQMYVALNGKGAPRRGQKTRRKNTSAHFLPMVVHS
Follistatin-related protein 3 (Homo sapiens), sequence (O95633 whole entry, looked up): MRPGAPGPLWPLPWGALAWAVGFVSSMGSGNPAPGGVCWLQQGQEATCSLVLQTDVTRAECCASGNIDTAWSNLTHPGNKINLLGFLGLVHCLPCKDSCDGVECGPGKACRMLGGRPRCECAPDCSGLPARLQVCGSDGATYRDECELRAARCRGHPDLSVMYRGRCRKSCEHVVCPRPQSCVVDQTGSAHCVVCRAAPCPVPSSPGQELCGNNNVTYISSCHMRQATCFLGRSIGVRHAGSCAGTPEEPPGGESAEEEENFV

In the case of `Cc1ccc([C@H]2C(C(=O)O)=C[C@@H](C(C)C)N2S(=O)(=O)c2ccc(C)cc2)cc1`, the composite z-score in [1] was 0.425; in assay [5], 3.51; in assay [7], -0.0598; in assay [8], -0.0681; in assay [9], 0.412; in assay [10], -0.0457. Also, the composite z-score is 0.853 in [11]; 0.309 in assay [12]; 0.68 in assay [13]; 0.265 in [15]; 0.914 in [16]; -0.206 in [17]. Further, the composite z-score in assay [18] is -0.103; in assay [19] it was -0.329; in assay [20], 0.479. Also, the z-score in assay [2] was -0.763 (inactive); in assay [3], 0.0459 (inactive); in [4], -0.128 (inactive); in assay [6], -0.678 (inactive); in [14] it was -0.349 (inactive).

Turning to `COCCOC(=O)N1C(=O)[C@@]2(c3cc(C#CCCO)ccc31)[C@H](C(=O)NC[C@H](O)c1ccccc1)[C@H]1C(=O)O[C@H](c3ccccc3)[C@H](c3ccccc3)N1[C@@H]2c1ccc(OCCO)cc1`, the composite z-score in assay [1] stood at 1.54; in assay [5], 3.11; in assay [7], 0.0129; in assay [8], 0.909; in assay [9], 1.05; in [10], 0.0634. The composite z-score in assay [11] amounted to 1.24; in [12] it was 0.112; in assay [13], 0.169; in assay [15], 0.901; in assay [16], 1.3; in [17], 0.887. Moreover, the composite z-score amounted to 1.26 in assay [18], 0.512 in [19] and 0.585 in [20]. The z-score in [2] is 1.23 (inactive); in assay [3], 0.619 (inactive); in assay [4], 4.47 (inactive); in [6], 2.17 (inactive); in assay [14], -1.33 (inactive).

On to `[N-]=[N+]=NCc1ccccc1[C@@H]1OC(c2ccc(OCCCO)cc2)=N[C@]1(Cc1ccccc1)C(=O)O`, for which the composite z-score in [1] was 1.54; in assay [5], 3.2; in [7], 0.0769; in assay [8], -0.0061; in assay [9], 0.315; in [10], 0.271. Further, the composite z-score in [11] was 1.03; in assay [12] it was 0.175; in [13], 0.917; in assay [15], 0.661; in assay [16], 0.294; in [17] it was -0.321. For the same compound, the composite z-score in assay [18] was -0.086; in [19], -0.617; in assay [20] it was 1.2. Moreover, the z-score is 0.452 (inactive) in assay [2]; -1.11 (inactive) in assay [3]; -0.486 (inactive) in assay [4]; 0.652 (inactive) in assay [6]; -0.013 (inactive) in assay [14].

On to `O=C1OCC=C[C@H]2OC34C=CCN(c5ccc6ccccc6c5)C(=O)[C@H]3N(CCO)C(=O)[C@@H]4[C@@H]12` (stereo not given in full), for which the composite z-score in assay [1] was 0.491; in assay [5] it was 0.951; in assay [7], -0.0841; in [8] it was -1.58; in assay [9] it was -0.127; in assay [10], -0.281. In addition, the composite z-score in assay [11] is 1.07; in assay [12], 0.134; in assay [13], 0.947; in [15], -0.455; in [16], -0.657; in assay [17], -1.49. In addition, the values for the composite z-score in assay [18], in assay [19] and in [20] were -1.33, -2.42 and 0.589, respectively. The z-score in assay [2] was 0.689 (inactive); in assay [3], 0.0739 (inactive); in assay [4] it was -0.409 (inactive); in assay [6], -0.746 (inactive); in assay [14], -0.461 (inactive).

As to `C=CCN1C(=O)[C@]2(Cc3ccccc31)N=C(c1ccc(OCCCO)cc1)O[C@@H]2c1ccccc1`, the composite z-score in assay [1] was 1.33; in assay [5], 2.76; in assay [7], 0.235; in assay [8], 0.555; in assay [9], 0.923; in assay [10], 0.0786. Besides, the composite z-score in [11] is 0.733; in assay [12] it was 0.779; in [13], 0.922; in assay [15], 1.43; in assay [16], 0.881; in [17] it was -0.0128. The figures for the composite z-score in assay [18], in assay [19] and in assay [20] were 0.439, 0.998 and 1.27, respectively. In addition, the z-score in assay [2] is -2.2 (inactive); in assay [3], -4.05 (inactive); in [4], 0.259 (inactive); in assay [6] it was -2.56 (inactive); in assay [14] it was 0.105 (inactive).
